The results in this text go back to PubChem BioAssay (NCATS).

Inconclusive results are not listed. Unmarked numbers belong to inactive results. Calls of active or inactive are those of the source. The call rests on the fitted dose curve; in most records, active means well fitted cell-killing curve with a large enough effect; inconclusive means small, poorly fitted or top-dose-only effect, or effect the other way; inactive means no such curve, though single readings can be large or run the other way.

Assay [1] can be described thus: Quantitative High-Throughput drug screen in 47 multiple myeloma cell lines against the NCATS MIPE library collection: SKMM1_PLB cell viability assay (AID 1919863). Further: nearly all actives have a fitted effect of over 35% in size. As to conditions: SKMM1 myeloma viability, CellTiter-Glo ATP, 48 h; viability: active compounds read low. In outline: (§1)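 MIPE 4.0 approved/investigational drugs; 500 cells/well; 48 h 37 °C humidified 5% CO2; CTG luminescence readout; DMSO = 100%, media = 0% viability.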

Assay [2] in a line: Quantitative High-Throughput drug screen in 47 multiple myeloma cell lines against the NCATS MIPE library collection: U266_ATCC cell viability assay (AID 1919864). Further: nearly all actives have a fitted effect of over 35% in size. In outline:
as §1

A short description of assay [3]: Quantitative High-Throughput drug screen in 47 multiple myeloma cell lines against the NCATS MIPE library collection: XG6_PLB cell viability assay (AID 1919865). Further: nearly all actives have a fitted effect of over 40% in size. In outline: as §1
Assay [4] can be described thus: Quantitative High-Throughput drug screen in 47 multiple myeloma cell lines against the NCATS MIPE library collection: UTMC2_PLB cell viability assay (AID 1919868). Further: nearly all actives have a fitted effect of over 55% in size. As to conditions: CellTiter-Glo ATP luminescence, 48 h; viability (% of DMSO control): at 45.8 µM (top of the series). The procedure, abridged:
as §1

Assay [5] in a line: Quantitative High-Throughput drug screen in 47 multiple myeloma cell lines against the NCATS MIPE library collection: PE2_PLB cell viability assay (AID 1919869). Further: nearly all actives have a fitted effect of over 35% in size. The procedure, abridged: as §1
Assay [6] can be described thus: Quantitative High-Throughput drug screen in 47 multiple myeloma cell lines against the NCATS MIPE library collection: PCM6_Riken cell viability assay (AID 1919870). Further: nearly all actives have a fitted effect of over 30% in size. The procedure, abridged:
as §1

The nature of assay [7]: Quantitative High-Throughput drug screen in 47 multiple myeloma cell lines against the NCATS MIPE library collection: RPMI8226_ATCC cell viability assay (AID 1919871). Further: nearly all actives have a fitted effect of over 30% in size. The procedure, abridged: as §1
The nature of assay [8]: Quantitative High-Throughput drug screen in 47 multiple myeloma cell lines against the NCATS MIPE library collection: OPM2_DSMZ cell viability assay (AID 1919872). Further: nearly all actives have a fitted effect of over 30% in size. The procedure, abridged: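 We plated 500 myeloma cells per well, pinned in MIPE 4.0 compounds, and incubated for 48 hours at 37C. ATP was then quantified with CellTiter-Glo, with DMSO and media-only wells defining 100% and 0%.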

Assay [9] can be described thus: Quantitative High-Throughput drug screen in 47 multiple myeloma cell lines against the NCATS MIPE library collection: KMS11_JCRBsus cell viability assay (AID 1919873). Further: nearly all actives have a fitted effect of over 50% in size. In outline:
as §1

Assay [10] can be described thus: Quantitative High-Throughput drug screen in 47 multiple myeloma cell lines against the NCATS MIPE library collection: KMS28BM_JCRB cell viability assay (AID 1919874). Further: nearly all actives have a fitted effect of over 35% in size. The procedure, abridged: as §1
The nature of assay [11]: Quantitative High-Throughput drug screen in 47 multiple myeloma cell lines against the NCATS MIPE library collection: XG1_PLB cell viability assay (AID 1919866). Further: nearly all actives have a fitted effect of over 35% in size. The procedure, abridged:
as §1

The nature of assay [12]: Quantitative High-Throughput drug screen in 47 multiple myeloma cell lines against the NCATS MIPE library collection: VP6_DJ cell viability assay (AID 1919867). Further: nearly all actives have a fitted effect of over 40% in size. In outline:
as §1
Potency means the concentration at half of the fitted maximal effect.

With `CC1(C)O[C@H]2C[C@@H]3[C@H]4CCC5=CC(=O)C=C[C@]5(C)[C@@]4(F)[C@@H](O)C[C@]3(C)[C@]2(C(=O)CO)O1`, the viability in assay [1] is 108%. Besides, the Potency result in assay [2], in [3], in assay [4], in assay [5], in assay [8] and in [10] was “inactive” in each case. Moreover, the Potency was 0.059 µM (active) in assay [6], 0.003 µM (active) in assay [7] and 0.0083 µM (active) in assay [9].

Regarding `O=C(Nc1c(Cl)cncc1Cl)c1ccc(OC(F)F)c(OCC2CC2)c1`, the viability in assay [1] was 111%. Besides, the Potency result in [2], in [7], in [8], in assay [9] and in assay [10] was “inactive” each time. For the same compound, the Potency in [11] is 18.7 µM (active).

Regarding `COc1ccc(-n2c(C)c([N+](=O)[O-])c3ccc(O)cc32)cc1`, the Potency is 4.18 µM (active) in assay [1] and 4.69 µM (active) in assay [5]. The Potency entry in assay [2], in assay [3], in assay [4], in assay [7] and in [8] was “inactive” throughout.

With `CC[C@H]1OC(=O)[C@H](C)[C@@H](O[C@H]2C[C@@](C)(OC)[C@@H](O)[C@H](C)O2)[C@H](C)[C@@H](O[C@@H]2O[C@H](C)C[C@H](N(C)C)[C@@H]2O)[C@](C)(O)C[C@@H](C)CN(C)[C@H](C)[C@@H](O)[C@]1(C)O`, the Potency in [1] was 16.6 µM (active); in [2], 9.35 µM (active); in [7] it was 18.7 µM (active). In addition, the Potency result in assay [12], in assay [5], in assay [9] and in assay [10] was “inactive” throughout.

As for `CO[C@H]1C[C@@H]2CC[C@@H](C)[C@@](O)(O2)C(=O)C(=O)N2CCCC[C@@H]2C(=O)O[C@H]([C@H](C)C[C@@H]2CC[C@H](OP(C)(C)=O)[C@H](OC)C2)CC(=O)[C@H](C)C=C(C)[C@@H](O)[C@@H](OC)C(=O)[C@H](C)C[C@H](C)C=CC=CC=C1C`, in assay [1], the viability was 83.3%. Moreover, the Potency entry in assay [2], in assay [11], in assay [4], in assay [7], in [8] and in assay [9] was “inactive” in each case. For the same compound, the Potency entry in assay [10] is “inactive”.

For the compound `Cc1cc(OCCCc2c(C(=O)O)n(Cc3cccnc3)c3c(-c4c(COc5ccc(N6CCN([S+](C)(=O)[O-])CC6)cc5)nn(C)c4C)cccc23)cc(C)c1Cl`, the Potency was 23.5 µM (active) in assay [1]; 3.32 µM (active) in assay [2]; 20.9 µM (active) in assay [3]; 18.7 µM (active) in [5]; 20.9 µM (active) in [6]; 10.5 µM (active) in assay [8]. Moreover, the Potency in [9] and in [10] was 23.5 µM (active) in each case.

On to `COC[C@@H](c1ccc(C(F)(F)F)cc1)N1CCN(C2(C)CCN(C(=O)c3c(C)ncnc3C)CC2)C[C@H]1C`, for which, in assay [1], the viability was 118%. Moreover, the Potency in [2] is 6.62 µM (active); in [3], 16.6 µM (active); in assay [6], 20.9 µM (active). The Potency entry in [7], in [9] and in assay [10] was “inactive” throughout.

Take `O=C(CCCCCCC(=O)Nc1ccccc1)NO`: the Potency in assay [1] was 3.72 µM (active); in assay [2] it was 5.9 µM (active); in assay [11], 2.96 µM (active); in assay [4] it was 0.662 µM (active); in assay [5], 3.32 µM (active); in assay [6] it was 3.32 µM (active). In addition, the Potency in assay [7] is 4.69 µM (active); in assay [8] it was 4.69 µM (active); in [9], 2.64 µM (active); in assay [10], 2.09 µM (active).

On to `CC(C)(C)OC(=O)N[C@H]1CCCCCC=C[C@@H]2C[C@@]2(C(=O)NS(=O)(=O)C2CC2)NC(=O)[C@@H]2C[C@@H](OC(=O)N3Cc4cccc(F)c4C3)CN2C1=O`, for which the viability in assay [1] was 123%. In addition, the Potency result in assay [2], in assay [3], in assay [12], in assay [5], in assay [7] and in [8] was “inactive” in each case. The Potency result in assay [9] and in [10] was “inactive” throughout.

On to `COc1ccc2cccc(CCNC(C)=O)c2c1`, for which the viability in assay [1] was 129%. Besides, the Potency result in assay [3], in assay [11], in [5], in assay [6], in [7] and in assay [8] was “inactive” each time. For the same compound, the Potency result in [9] and in assay [10] was “inactive” each time. Also, the Potency in [12] was 5.26 µM (active).

Consider `O=C(O)C(O)Cc1ccc(O)c(O)c1` (stereo not given), for which the Potency in [1] was 11.8 µM (active); in [2], 26.4 µM (active); in [5] it was 16.6 µM (active); in assay [7] it was 26.4 µM (active); in assay [8], 11.8 µM (active). In assay [3], the Potency result was “inactive”.

On to `O=c1cc(-c2ccccc2)oc2cc(O)cc(O)c12`, for which the viability in assay [1] is 139%. Also, the Potency result in [2], in assay [7], in [8] and in assay [10] was “inactive” throughout. In addition, the Potency in assay [6] was 20.9 µM (active).

As for `CC=CC(=O)N(CC)c1ccccc1C`, in assay [1], the viability is 126%. For the same compound, the Potency entry in assay [2], in assay [4], in assay [5], in assay [8], in [9] and in assay [10] was “inactive” each time. Further, the values for the Potency in assay [3] and in assay [7] were 23.5 µM (active) and 3.72 µM (active), respectively.

As to `O=C(O)c1ccc(-c2c[nH]c3ncc(-c4ccccc4)cc23)cc1C1CCCC1`, in [1], the viability is 132%. The Potency entry in assay [2], in [7], in [8], in [9] and in assay [10] was “inactive” each time.

With `CCn1cc(C(=O)O)c(=O)c2ccc(C)nc21`, the viability in [1] was 130%. Further, the Potency entry in assay [3], in [11], in assay [5], in assay [6], in assay [7] and in [8] was “inactive” in each case.

With `O=C1c2c(O)cc(O)cc2O[C@H](c2cc(O)c(O)c(O)c2)[C@H]1O`, the Potency in assay [1] was 20.9 µM (active); in assay [2], 11.8 µM (active); in assay [8], 18.7 µM (active). Besides, the Potency result in assay [12], in assay [4], in [5], in assay [6] and in assay [10] was “inactive” in each case.

In the case of `C=C1C(=O)OC2C=C(C)CCC=C(C)CCC12` (stereo not given), the Potency is 29.6 µM (active) in [1]; 20.9 µM (active) in assay [2]; 16.6 µM (active) in assay [11]; 8.33 µM (active) in assay [12]; 16.6 µM (active) in assay [5]; 18.7 µM (active) in assay [6]. Also, the figures for the Potency in assay [8], in [9] and in [10] were 20.9 µM (active), 20.9 µM (active) and 18.7 µM (active), respectively. Moreover, the Potency result in assay [4] was “inactive”.
